An excerpt weighted towards active compounds, which were near 12% of everything screened.
SARS PLpro yeast-1: inhibitors of SARS-CoV papain-like protease in yeast; S. cerevisiae expressing SARS-CoV PLpro, growth rescue; Potency, µM (highest dose often 32.9 µM), without a hit: top-dose activity, positive = growth rescue, most hits filed as activators; hit rate 0.19% among 330,000; AID 485353; calls by dose curve; also: potency is read from the fitted curve at half-maximal effect; 0% is about no effect; nearly all actives have a fitted effect of over 55% in size
HCV inhibitor: HCV inhibition; Huh7.5.1 HCVcc-Cre infection, luciferase reporter, 44 h; Potency, µM (doses to about 41.8 µM), for the others: at the highest dose activity change, negative = inhibition, actives largely listed as inhibitors; hit rate 3.4% among 340,000; also: potency is read from the fitted curve at half-maximal effect; % is scaled to controls: 0 for no effect and ±100 for the full control effect
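Infectious HCV cell culture screen: compound-treated cells (1,000/well, pre-plated 4 h) are infected with HCVcc-Cre at roughly 0.5 moi and grown 44 h. Infection is quantified by luciferase signal after 15 min substrate incubation at room temperature.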
AMA1 RON2 block: inhibitors of Plasmodium falciparum AMA1-RON2 interaction. AlphaScreen AMA1-biotinylated RON2 peptide binding. Potency, µM (highest dose often 58.2 µM), for inactives: at the highest dose activity change, negative = inhibition, actives largely listed as inhibitors. hit rate 0.2% among 360,000;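 also: potency is read from the fitted curve at half-maximal effect; 0% = vehicle wells and -100% = peptide control; nearly all actives have a fitted effect of over 45% in size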
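AMA1 (3D7) with his tag at 25 nM final met compounds first, then biotinylated RON2 peptide at 25 nM; detection used donor plus acceptor beads, 10 µg/mL apiece, read by AlphaScreen after 30 min at room temperature.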
Pf growth 96h: inhibits malaria parasite growth, 96 h; P. falciparum luciferase reporter growth, 96 h; Potency, µM (series often up to 28.7 µM), without a hit: at the top dose activity change, negative = inhibition, actives largely listed as inhibitors; hit rate 6.9% among 320,000; also: potency is read from the fitted curve at half-maximal effect; % is scaled to controls: 0 for no effect and ±100 for the full control effect
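Compounds incubated with erythrocytes infected by luciferase-expressing P. falciparum (2% hematocrit, 0.05% parasitemia final) for 96 hours, 37 C in 5% CO2. Growth inhibition scored as decreased luciferase luminescence.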
NS1 inh: blocks influenza NS1 protein function | Potency, µM (series often up to 46.1 µM), for the others: at the top dose activity, positive = more growth | hit rate 0.4% among 270,000; calls by dose curve; also: potency is read from the fitted curve at half-maximal effect; actives are rising curves; nearly all actives have a fitted effect of over 50% in size
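Growth recovery, yeast-based: influenza A NS1 expressed in S. cerevisiae causes slow growth, and suppressors are detected by OD600. The parent strain without NS1 is used as positive control.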
Pf growth 48h: inhibits P. falciparum growth in the first generation, 48 h; P. falciparum luciferase growth in erythrocytes, 48 h; hit rate 5.9% among 310,000; AID 504832; Potency, µM (top dose mostly 28.7 µM), inactives show at the highest dose activity change, negative = inhibition, usual class: inhibitors; also: potency is read from the fitted curve at half-maximal effect; % is scaled to controls: 0 for no effect and ±100 for the full control effect
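Here the parasites carry a stable luciferase gene and grow inside erythrocytes in Albumax-based RPMI medium with compound for one erythrocytic cycle. Activity is scored as loss of luminescent signal.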
SARS PLpro yeast-2: Validates SARS-CoV PLpro inhibitor hits in yeast. AID 652038. calls only. shares compounds with SARS PLpro yeast-1. yeast expressing SARS-CoV PLpro, growth phenotype rescue. hit rate 19% among 1,000; call rule not given here
* = called active by the depositor; i = inactive; ? = inconclusive; . = not tested or not shown; + = active, no number; [ ] = another dose, or the depositor's remark. Unless noted, calls follow the shape of the dose curve; as a rule, active = well fitted curve in the direction sought with a large enough effect; inconclusive = small, poorly fitted or top-dose-only effect, or another doubt; inactive = no such curve, though single readings can be large; an effect the other way counts as inactive or inconclusive.

SMILES	SARS PLpro yeast-1	HCV inhibitor	AMA1 RON2 block	Pf growth 96h	NS1 inh	Pf growth 48h	SARS PLpro yeast-2
CSc1nc2ccccc2cc1/C=C(\C#N)c1cccc(C)c1	3.9%	?	21.1%	?	-1.2%	?	.
COC(=O)Cc1c[nH]c2cccc(OCC(O)CN(Cc3ccccc3)C(C)C)c12 (stereo unspecified)	?	?	-7.3%	?	2.1%	?	i
CC(=O)Nc1nonc1-c1nc2ccccc2n1Cc1nnc(C)o1	1.0%	4.6%	-0.9%	-11.1%	7.3%	3.0%	.
Cc1ccc(CNC(=O)CCS(=O)(=O)c2cc3c(cc2Cl)NC(=O)CO3)cc1	-3.2%	-7.4%	-4.2%	-14.3%	-8.9%	?	.
Oc1ccc(CN2CCC(Cc3ccccc3)CC2)c2cccnc12	2.51µM*	?	-66.3%	2.5%	.	?	?
COc1ccc(Cl)cc1NC(=O)C/C(C)=N/NC(=O)CCc1ccccc1	-4.0%	?	59.0%	14.4%	21.1%	0.8%	.
CCNC(=O)/C(C#N)=C/c1c(N2CCN(c3ccccc3)CC2)nc2c(C)cccn2c1=O	1.1%	19.2%	-18.6%	?	-1.8%	?	.
CCCCCN(C(=O)NC(=O)Nc1ccc(C)cc1)S(=O)(=O)c1ccccc1	3.16µM*	5.0%	-3.4%	61.2%	-10.4%	26.1%	i
CN(CC(=O)O)Cc1c[nH]c2ccccc12	.	.	.	.	10.4%	.	.
C/C(CC(=O)Nc1ccc(N(C)C)cc1)=N\NC(=O)Cc1csc(N)n1	17.8µM*	3.3%	25.3%	44.6%	?	?	i
CCOc1cc(C2C3=C(CC(C)(C)CC3=O)N(CCOC)C3=C2C(=O)CC(C)(C)C3)ccc1O	-4.6%	1.9%	4.2%	?	19.4%	-17.4%	.
COc1cc(C=O)c(Br)cc1OCC(=O)NCCc1ccccc1	-1.9%	-1.4%	-0.4%	28.2%	-15.3%	-11.2%[5.75 µM]	.
Cc1nc2sccn2c(=O)c1S(=O)(=O)N1CCN(c2ccccc2)CC1	-1.4%	22.1%	6.4%	14.1%	-0.1%	-8.5%	.
NNC(=O)/C(=N/Nc1ccccc1)S(=O)(=O)c1ccc(Cl)cc1	?	10µM*	38.6%[2.32 µM]	11.7µM*	?	9.28µM*	i
Cc1c(Cl)cccc1NC(=S)NCc1cccs1	14.1µM*	?	14.2%	-1.7%	-10.7%	?	+
COc1ccccc1/C=C/C(=O)Nc1ccc(S(=O)(=O)Nc2cc(C)on2)cc1	1.9%	13.2%	0.7%	?	-4.6%	2.6%	.
Cc1c(Cl)cccc1NS(=O)(=O)c1c(C(=O)N2CCOCC2)c(C)n(C)c1C	5.0%	14.6%	9.3%	-12.8%	?	-18.8%	.
Oc1c(C(Nc2cccc(C(F)(F)F)c2)c2ccncc2)ccc2cccnc12 (stereo unspecified)	?	6.31µM*	-23.9%	?	-6.5%	1.85µM*	i
CCc1ccccc1NC(=S)N(CCCN1CCOCC1)Cc1cccs1	?	-2.5%	-0.4%	2.62µM*	1.2%	-17.3%	i
Cc1ccccc1NC(=O)C1CCN(S(=O)(=O)c2ccc3c(c2)NC(=O)C(C)S3)CC1 (stereo unspecified)	0.0%	-9.8%	12.8%	?	13.6%	?	.
COc1cccc(CN2CC(C(=O)NCCc3ccc(C)o3)CCC2=O)c1 (stereo unspecified)	-2.1%	?	18.0%	?	9.4%	9.5%	.
COc1cc(CN2C[C@@H](CO)O[C@@H](n3cnc4c(NC5CCCC5)ncnc43)C2)cc(OC)c1OC	.	.	-6.7%	.	.	.	.
O=C(O)c1ccc(Cl)c(S(=O)(=O)Nc2ccc(S(=O)(=O)N3CCCC3)cc2)c1	4.2%	-5.8%	1.7%	.	.	.	.
O=C1CN(C(=O)CNCc2ccccc2)c2ccccc2N1	0.6%	?	?	-3.2%	4.0%	8.9%	.
Fc1cccc(CCN2CCNC[C@@H]2Cc2ccccc2)c1	.	?	-6.0%	.	.	.	.
COc1ccc(C(=O)N/N=C/c2sc3ccccc3c2O)cc1	2.82µM*	?	15.9%	?	-25.4%	?	i
CC(=O)Nc1ccc(-c2csc(NC(=O)C3CC(=O)N(c4ccc5c(c4)OCCO5)C3)n2)cc1 (stereo unspecified)	0.1%	?	-0.5%	?	-33.6%	?	.
Cc1c(N/N=C(\C#N)C(=O)c2ccccc2)c(=O)n(-c2ccccc2)n1C	?	10µM*	-9.7%	?	8.3%	1.65µM*	i

High-throughput results deposited in PubChem BioAssay by National Center for Advancing Translational Sciences (NCATS).
